The campaign covered roughly 320,000 compounds. About 9,100 (2.8%) were called active. Not shown: some 3% with an inconclusive outcome. Shown is part of a subset that was picked to be rich in actives. Unmarked numbers belong to inactive results. Calls come from the whole dose curve; as a rule, active = well fitted activation curve with a large enough effect; inconclusive = small, poorly fitted or top-dose-only effect; inactive = no such curve, though single readings can be large or run the other way.
Experiment: qHTS Assay for Rab9 Promoter Activators; note: nearly all actives have a fitted effect of over 60% in size; for activation, negative = inhibition: % of control where 0% means no effect
Conditions: Huh7 Rab9 promoter-luciferase reporter, luminescence, 24 h; series mostly up to 9.22 µM; activation, negative = inhibition: at the top concentration
Method in brief: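 Rab9 promoter-driven luciferase in stably transfected Huh7 cells; 1500 cells/well rested 2 h, exposed to compound in DMSO for 24 h at 37 °C, 5% CO2. Luminescence read 10 min after adding luciferase reagent at ambient temperature.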
Potency is the fitted concentration of half-maximal effect.

| SMILES | activation, negative = inhibition | Potency |
| --- | --- | --- |
| COC(=O)c1cc(NS(=O)(=O)c2ccc3c(c2)c(=O)n(C)c(=O)n3C)cc(C(=O)OC)c1 | -1.46% | – |
| Cc1[nH]c2ccccc2c1SCC(=O)Nc1nccs1 | – | 4.47 µM (active) |
| CC1CCCCC1NC(=O)COC(=O)Cc1ccc(Cl)cc1 (stereo unspecified) | 1.14% | – |
| Cc1cc(C)c(CN2CCN(C(=O)Cn3ccc(NC(=O)OCc4ccccc4)nc3=O)CC2)c(C)c1 | 2.35% | – |
| C/C(=N\Nc1cccc(C(=O)O)c1)c1ccc2c(c1)Nc1ccccc1S2 | – | 3.16 µM (active) |
| COc1cccc(C(=O)Nc2ccc(N3CCN(C(=O)c4ccco4)CC3)cc2)c1 | -19.2% | – |
| Cn1c(N)c(C(=O)COC(=O)COc2ccc(Cl)cc2)c(=O)n(C)c1=O | -7.69% | – |
| Cc1ccc(Cl)cc1NC(=O)c1ccccn1 | 12% | – |
| COc1ccc(NC(=O)CN(C)C(=O)c2cc(C3CC3)nn2-c2ccccc2)cc1 | -1.8% | – |
| O=C(CSc1nc2ccccc2c(=O)n1CCCO)NC1CC1 | 1.65% | – |
| O=C(Cc1cccs1)Nc1nnc(C2CC2)s1 | 1.92% | – |
| O=C(CN(CC1CCCO1)C(=O)CNS(=O)(=O)c1ccc(F)cc1)NCc1ccco1 (stereo unspecified) | -15.8% | – |
| CC(C)n1ncc2c(C(=O)Nc3ccc(CC#N)cc3)cc(C3CC3)nc21 | -8.64% | – |
| O=C(c1cnn2ccccc12)N1CCc2ccccc21 | – | 1.78 µM (active) |
| Cc1cnc(NC(=O)CSc2c(Cl)cccc2Cl)s1 | 0.703% | – |
| COC(=O)c1ccc(CSc2ccc(S(=O)(=O)N3CCCCC3)cn2)cc1 | -0.29% | – |
| CC(=O)Nc1ccc(-c2nc3ccccc3o2)cc1 | – | 1 µM (active) |
| CC(=O)c1sc(NC(=O)CCN2C(=O)C3CC=CCC3C2=O)nc1-c1ccccc1 (stereo unspecified) | 2.81% | – |
| CCOC(=O)c1ccc(NC(=O)c2cccnc2)cc1 | 27.2% | – |

| SMILES | activation, negative = inhibition | Potency |
| --- | --- | --- |
| Cc1nonc1C1CCCN1C(=O)c1cc(COc2cccc(C(F)(F)F)c2)on1 (stereo unspecified) | 0.106% | – |
| Cc1ccc(C(=O)NNc2ncnc3ccccc23)cc1 | – | 3.98 µM (active) |
| COc1ccc(C(=O)CSc2nnnn2C)c(OC)c1 | -1.76% | – |
| Cc1cccc(C)c1OC(=O)CSc1nnc(-c2ccccc2)o1 | 6.16% | – |
| COc1ccccc1-n1ccnc1SCC(=O)NC(C)(C)C | -2.9% | – |
| CC(=O)c1ccc(N2CCN(CC(O)c3ccccc3)CC2)cc1 (stereo unspecified) | -2.02% | – |
| COc1cc2ccccc2cc1C(=O)Nc1ccccc1C | 5.13% | – |
| CC(=O)c1ccc(S(=O)(=O)NCCC(=O)N2CCN(c3ccccn3)CC2)cc1 | -5.68% | – |
| CC(C)n1ncc2c(C(=O)NCc3ccccc3CN(C)C)cc(C3CC3)nc21 | -0.739% | – |
| O=C(NCCCn1ccnc1)c1cc(-c2ccccc2)on1 | – | 3.98 µM (active) |
| CC(C)CCNC(=O)c1ccc2c(Cl)c3c(nc2c1)CCC3 | – | 0.794 µM (active) |
| CC(C)CN(Cc1c(O)ccc2c(=O)c(-c3ccccc3)coc12)CC(C)C | 0.55% | – |
| O=C(OCc1ccc([N+](=O)[O-])cc1)c1ccccn1 | -1.27% | – |
| Cn1nc(-c2ccccc2)c(-c2nc(-c3ccc(Cl)cc3)no2)c1Cl | 2.72% | – |
| CC(=O)Nc1ccc(NC(=O)COc2ccc(-c3ccccc3)cc2)cc1 | -5.02% | – |
| CC(C(=O)N(C)CC(=O)Nc1ccccc1C(F)(F)F)N1C(=O)c2ccccc2C1=O (stereo unspecified) | 0.587% | – |
| Cc1ccc(C)c(NC(=O)c2cc(-c3cc(C)cc(C)c3O)n[nH]2)c1 | -6.62% | – |
| COc1ccc(C(=O)/C=C/Nc2ccccn2)cc1 | – | 0.1 µM (active) |
| C=CCC(NC(=O)Cc1ccccc1)C(=O)NCCC (stereo unspecified) | -2.37% | – |

| SMILES | activation, negative = inhibition | Potency |
| --- | --- | --- |
| O=C(CSc1ccc(-c2ccco2)nn1)Nc1cccc(F)c1 | -1.84% | – |
| Cc1ccc(CNC(=O)c2cccc3c2C(=O)c2ccc(N4CCC(C)CC4)cc2S3(=O)=O)cc1 | 15.8% | – |
| O=C(/C=C/c1ccc(Cl)cc1)Nc1ccc(S(=O)(=O)Nc2ncccn2)cc1 | -0.0735% | – |
| Cc1nn(C)c(Cl)c1CN1CCC(n2nccc2NC(=O)C2CCCC2)CC1 | -5.14% | – |
| COc1ccc(-c2n[nH]c(C)c2-c2ccccc2OC)c(O)c1 | -13% | – |
| COc1cccc(C(=O)Nc2ccc(N3CCCC3)cc2)c1 | – | 1.12 µM (active) |
| Cc1noc(C)c1-c1ccc2ncnc(NC(C)c3ccco3)c2c1 (stereo unspecified) | -2.48% | – |
| COc1ccc(NC(=O)c2sc(N)nc2-c2ccccc2)cc1 | -0.349% | – |
| Cc1ccc2nc(-c3ccc(NC(=O)c4cccnc4)cc3)oc2c1 | – | 0.199 µM (active) |
| O=C(CCc1ccccc1)Nc1cccc(-c2nnc(-c3ccco3)o2)c1 | 2.91% | – |
| O=C(NCc1ccncc1)c1cccc(NS(=O)(=O)c2ccc(F)c(F)c2)c1 | -4.59% | – |
| O=C(CSc1nnc(N2CCOCC2)n1-c1cccc(F)c1)N1CCN(c2ccccn2)CC1 | -1.86% | – |
| Cc1cccc(NC(=O)c2cccnc2Cl)n1 | 5.83% | – |
| COc1ccc(NS(=O)(=O)c2ccc3oc(SCC(N)=O)nc3c2)cc1 | -5.39% | – |
| COc1cccc(C(O)c2nc3ccccc3n2C)c1 (stereo unspecified) | -1.9% | – |
| COc1ccc(-c2c(-c3cc(OC)cc(OC)c3)n(C)c3ccc(-c4ccn[nH]4)cc23)cc1 | -4.63% | – |
| NC(=O)CSc1nnc(NC(=O)c2ccc(Br)o2)s1 | 15.8% | – |
| O=C(Cn1ncc(N2CCCC2)c(Br)c1=O)c1ccc(Cl)cc1 | – | 1.41 µM (active) |

From PubChem BioAssay AID485297 (National Center for Advancing Translational Sciences (NCATS), 2010)
